# JMJD2A Tudor: qHTS Assay for Inhibitors of JMJD2A-Tudor Domain | Lysine-specific demethylase 4A (Homo sapiens), O75164 | AlphaScreen JMJD2A-Tudor / H3K4me3 peptide binding | Potency, µM (top dose mostly 114 µM), for the others: at the highest dose activity change, negative = inhibition, most hits filed as inhibitors | hit rate 4.4% among 390,000; note: % is set by controls: 0 for no effect and ±100 for the full control effect; nearly all actives have a fitted effect of over 50% in size
# G9a block: qHTS Assay for Inhibitors of Histone Lysine Methyltransferase G9a; Histone-lysine N-methyltransferase EHMT2 (Homo sapiens), Q96KQ7; G9a H3K9 monomethylation, AlphaScreen, 2 h; Potency, µM (top dose mostly 102 µM), for the others: top-dose activity, negative = inhibition, usual class: inhibitors; hit rate 8.8% among 350,000; note: % is set by controls: 0 for no effect and ±100 for the full control effect; nearly all actives have a fitted effect of over 75% in size
#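 Quantitative HTS format: methyltransferase activity on a biotin-tagged H3K9 peptide is measured by AlphaScreen, using a rabbit anti-monomethyl-H3K9 antibody with streptavidin donor and anti-IgG acceptor beads. Final levels are 20 nM enzyme, 500 nM peptide, 20 uM SAM; 2 h RT.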
# L3MBTL1 inh: qHTS Assay for the Inhibitors of L3MBTL1; Lethal(3)malignant brain tumor-like protein 1 (Homo sapiens), Q9Y468; Potency, µM (top dose mostly 57.1 µM), without a hit: top-dose activity, negative = inhibition, usual class: inhibitors; AID 485360, 2010; hit rate 0.66% among 230,000; AlphaScreen L3MBTL1–H3K9me1 peptide binding; note: % is set by controls: 0 for no effect and ±100 for the full control effect; nearly all actives have a fitted effect of over 60% in size
# Target sequence (Q9Y468 whole entry, looked up): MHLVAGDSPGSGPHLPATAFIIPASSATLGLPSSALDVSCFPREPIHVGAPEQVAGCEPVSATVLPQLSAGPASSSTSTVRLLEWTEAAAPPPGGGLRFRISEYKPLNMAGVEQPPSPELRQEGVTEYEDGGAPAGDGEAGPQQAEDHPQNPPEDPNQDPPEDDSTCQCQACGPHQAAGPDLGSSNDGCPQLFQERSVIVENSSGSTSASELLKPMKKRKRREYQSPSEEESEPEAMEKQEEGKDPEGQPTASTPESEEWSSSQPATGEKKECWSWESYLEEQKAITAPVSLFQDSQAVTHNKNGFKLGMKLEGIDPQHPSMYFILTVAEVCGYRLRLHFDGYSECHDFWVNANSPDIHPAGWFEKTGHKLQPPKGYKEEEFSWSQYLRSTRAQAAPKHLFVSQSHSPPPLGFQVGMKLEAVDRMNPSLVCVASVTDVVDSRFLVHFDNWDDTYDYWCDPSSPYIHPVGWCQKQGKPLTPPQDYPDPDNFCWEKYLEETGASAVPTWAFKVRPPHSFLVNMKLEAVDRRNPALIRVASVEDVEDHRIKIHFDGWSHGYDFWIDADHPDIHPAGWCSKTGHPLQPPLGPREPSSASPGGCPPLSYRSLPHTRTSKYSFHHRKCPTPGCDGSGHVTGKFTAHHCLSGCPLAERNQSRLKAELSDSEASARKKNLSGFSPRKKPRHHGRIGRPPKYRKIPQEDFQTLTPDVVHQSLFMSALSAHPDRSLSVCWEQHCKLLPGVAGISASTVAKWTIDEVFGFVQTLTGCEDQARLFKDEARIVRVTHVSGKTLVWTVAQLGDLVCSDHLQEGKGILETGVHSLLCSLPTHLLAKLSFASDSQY
#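 AlphaScreen proximity signal between nickel-chelate acceptor and streptavidin donor beads (final 10 ug/mL) reports binding of 50 nM L3MBTL1 to 75 nM biotin-H3 K9me1 peptide; complex incubated with compounds 30 min at room temperature; cefsulodin titration as control.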
# BAZ2B block: qHTS Assay for Inhibitors of BAZ2B. Potency, µM (doses to about 114 µM), inactives show top-dose activity change, negative = inhibition, actives largely listed as inhibitors. Bromodomain adjacent to zinc finger domain protein 2B (Homo sapiens), Q9UIF8. AlphaScreen BAZ2B-H3K14Ac peptide displacement. AID 504333, 2011. hit rate 4.4% among 360,000; note: % is set by controls: 0 for no effect and ±100 for the full control effect; nearly all actives have a fitted effect of over 60% in size
#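 AlphaScreen luminescence quantifies BAZ2B engagement of H3K14Ac peptide; the protein and biotinylated peptide are both at 50 nM final, buffer PBS pH 7.4 with 0.01% Tween-20, all steps at room temperature.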
# HP1b binding inh: HTS for Inhibitors of HP1-beta Chromodomain Interactions with Methylated Histone Tails; Chromobox protein homolog 1 (Homo sapiens), P83916; AlphaScreen HP1-beta / biotin-H3K9me3 peptide binding; Potency, µM (highest dose often 114 µM), without a hit: at the top dose activity change, negative = inhibition, hits mostly inhibitors; hit rate 0.56% among 390,000; AID 540317, 2011; note: nearly all actives have a fitted effect of over 70% in size
#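 AlphaScreen: HP1-beta (50 nM) preformed 30 min with biotin-H3(1-18)K9me3 peptide (50 nM) in PBS pH 7.4, 0.01% Tween-20. Compound added for 30 min at RT, then streptavidin donor/nickel chelate acceptor beads (10 ug/mL) for 30 min.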
# Starred values were filed as active, the others as inactive; ? = inconclusive; / = no result given; [ ] = another dose, or the depositor's remark. A selection: hits, their analogues and other compounds. The true share with any hit is near 11%. Calls come from the whole dose curve; as a rule, active = well fitted inhibition curve with a large enough effect; inconclusive = small, poorly fitted or top-dose-only effect; inactive = no such curve, though single readings can be large or run the other way. Potency is the fitted concentration of half-maximal effect.
SMILES,JMJD2A Tudor,G9a block,L3MBTL1 inh,BAZ2B block,HP1b binding inh
CCCCCCCNC1=CC(=O)CC(c2ccco2)C1 (centres undefined),50µM*,?,?,?,-19%
CCCNC(=O)C1CCC(Cn2c(=O)c3sccc3n(CC(=O)NCc3cccc(OC)c3OC)c2=O)CC1 (centres undefined),-11%,-26%[59 µM],/,1%,22%
Cc1ccc(C)c(-n2c3nc(=O)n(C)c(=O)c-3cc3ccccc32)c1,-15%,79µM*,-21%,-35%,36%
Cc1n[nH]c(=O)c2c(NC(=O)CSc3nnnn3-c3ccc(O)cc3)oc(C)c12,-12%,5%[0.501 µM],10%,-2%,10%
CCNC(=S)NNc1nc(N2CCOCC2)nc(N2CCOCC2)n1,-11%,?,/,/,-37%
CCN(CC)c1ccc(NC(=O)CN2CCN(CC(=O)Nc3ccccc3OC)CC2)cc1,56µM*,45µM*,/,?,?
O=C1C(C2=NC(C(=O)O)C3C(=O)N(c4ccccc4)C(=O)C23)=C(O)c2ccccc21 (centres undefined),16µM*,?,1%,-22%,2%
CCN(CC)CCNC(=O)CCCCn1c(=S)[nH]c2c([nH]c3ccc(OC)cc32)c1=O,4µM*,13µM*,-1%,?,?
CCOc1ccc(C2C(C(N)=O)=C(C)Nc3nc(-c4ccc(OC)cc4)nn32)cc1 (centres undefined),-6%,7%[59 µM],/,9%,21%
Cc1cccc(N(C)S(=O)(=O)c2nnc(NC(=O)C(C)Oc3ccccc3)s2)c1 (centres undefined),53%,57%[59 µM],/,41%,137%
COc1ccc(-c2ccc(=O)n(CC(=O)Nc3ccc(N(C)C)cc3)n2)cc1,56µM*,5µM*,/,32µM*,?
COc1cccc(-c2nc(NCc3cccs3)c3ccccc3n2)c1,/,-40%[0.501 µM],/,/,/
CCc1ccccc1NC(=O)c1noc2c1CC(C(C)(C)C)CC2 (centres undefined),38%,33%[59 µM],/,40%,90%
Cc1ccc(CN2CCCn3nc(C(=O)NCc4ccc(OC(C)C)cc4)cc3C2=O)cc1,-25%,2%[59 µM],/,-1%,-6%
CCN1CCN(c2ccc(S(=O)(=O)N3CCOCC3)cc2NC(=O)CC(C)C)CC1,-10%,0%[12.7 µM],4%,-23%,44%
Cc1ccccc1C(=O)Nc1cc2c(cc1N1CCCCC1)n(C)c(=O)n2C,?,16µM*,/,25µM*,-28%
O=C(COC(=O)CN1C(=O)c2ccccc2C1=O)Nc1cccc(F)c1,9%,12%[59 µM],2%,1%,44%
O=C(C(Cl)c1ccccc1)N1CCOCC1 (centres undefined),-18%,22µM*,/,30%,-11%
COc1ccc(N2C(=O)CSC2c2cccs2)cc1 (centres undefined),-10%,50µM*,4%,-8%,12%
N#CCSc1nc2c(cc1C#N)CCCC2,9%,25µM*,9%,8%,42%
COc1ccc(NC(=O)C2CCCN2c2ccc(OC)c(OC)c2)cc1OC (centres undefined),-13%,71µM*,-2%,0%,23%
CC(C)(C)OC(=O)N1CCC(c2c(C(=O)N3CCN(c4ccc(Cl)cc4)CC3)cnn2-c2ccc(F)cc2F)CC1,?,-41%[59 µM],/,-3%[57.1 µM],5%
Cc1[nH]c2ccccc2c1C(=O)CSc1nc2ccccc2[nH]1,-19%,48%[12.7 µM],-7%,-1%,55%
O=C(CCn1c(=O)oc2ccccc21)Nc1ccc(N2CCOCC2)cc1,-12%,21%[59 µM],/,4%,0%
COc1ccc(-c2cn3c(C)c(C(=O)Nc4ccncc4)sc3n2)cc1,-17%,13µM*,/,-33%,45%
Cc1ccc(C(=O)N/C(=C\c2ccc(-c3ccc(Br)cc3)o2)C(=O)NCCCN(C)C)cc1,-35%,-50%,-13%,-37%,-7%
COc1ccc(N=Nc2nc(-c3ccccc3)c(-c3ccccc3)[nH]2)cc1,8.9µM*,16µM*,16µM*,8.9µM*,28µM*
OC(COc1ccc(Cl)cc1)CN1CCC(Cc2ccccc2)CC1 (centres undefined),-18%,28µM*,/,-18%,54%
COc1ccc(S(=O)(=O)n2nc(-c3ccco3)nc2NCc2ccc(N(C)C)cc2)cc1,13µM*,11µM*,/,25µM*,-26%
